Reference: PubChem BioAssay (EPA / NIEHS)
“And” between values parts separate entries of the source, which are not always exact repeats. Equal entries are not always repeated. Results filed as inconclusive are left out. Where a structure was tested more than once in an assay, its records may differ in their call. The source made the active and inactive calls. How the source made its calls: active means hit-call score of the fitted dose curve at least 0.9, where 1 is the maximum; inconclusive means response in the unintended direction; inactive means score below 0.9.

Experiments:
[1] = target: Estrogen receptor (Homo sapiens) (UniProt P03372); assay: OT_ER_ERaERa_1440: Odyssey Thera (OT) 24-hour HEK293T Protein-Complementation Assay for Estrogen Receptor-alpha/-alpha Homodimer (AID 2283349);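 further: hits raise fluorescence above DMSO for agonists and antagonists alike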
Sequence of Estrogen receptor (Homo sapiens) (P03372 whole entry, looked up, the tested form may be a part): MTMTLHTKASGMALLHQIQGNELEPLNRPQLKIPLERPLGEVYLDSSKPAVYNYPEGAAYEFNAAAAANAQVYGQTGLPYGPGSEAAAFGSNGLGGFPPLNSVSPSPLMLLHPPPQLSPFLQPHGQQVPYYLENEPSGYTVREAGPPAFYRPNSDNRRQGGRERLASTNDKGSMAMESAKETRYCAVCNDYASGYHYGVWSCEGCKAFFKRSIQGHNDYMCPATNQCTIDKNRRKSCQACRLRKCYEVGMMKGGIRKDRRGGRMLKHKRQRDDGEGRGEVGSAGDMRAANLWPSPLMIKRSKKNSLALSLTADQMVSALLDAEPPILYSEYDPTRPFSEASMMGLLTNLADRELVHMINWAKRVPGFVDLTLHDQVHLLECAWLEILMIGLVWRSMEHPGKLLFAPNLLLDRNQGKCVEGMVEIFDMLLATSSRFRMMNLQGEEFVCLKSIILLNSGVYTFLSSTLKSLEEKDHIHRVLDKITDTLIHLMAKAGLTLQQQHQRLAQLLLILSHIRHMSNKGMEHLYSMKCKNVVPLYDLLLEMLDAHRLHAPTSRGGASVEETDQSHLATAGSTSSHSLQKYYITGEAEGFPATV
In short: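 Protein-fragment complementation between two human ERα ligand-binding domains (aa 310-547) in stably transfected HEK293T cells was monitored after 24 h treatment, using fluorescence intensity relative to vehicle controls.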

[2] = target: Estrogen receptor (Homo sapiens) (UniProt P03372); assay: OT_ER_ERaERa_0480: Odyssey Thera (OT) 8-hour HEK293T Protein-Complementation Assay for Estrogen Receptor-alpha/-alpha Homodimer (AID 2283351);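 further: rise in fluorescence from reassembled reporter fragments on ERα LBD homodimer in nucleus or whole cell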
In short: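 HEK293T, stable ERα LBD (aa 310-547) PCA homodimer; 8 h compound exposure; fluorescence intensity, laser scanning cytometer; positive fitting direction, DMSO baseline.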

[3] = target: T1, Estrogen receptor (Homo sapiens) + Estrogen receptor beta (Homo sapiens) (UniProt P03372+Q92731); assay: OT_ER_ERaERb_1440: Odyssey Thera (OT) 24-hour HEK293T Protein-Complementation Assay for Estrogen Receptor-alpha/-beta Homodimer (AID 2283356);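 further: heteromer of ER alpha and ER beta binding domains; hits raise reporter fluorescence and both agonists and antagonists give an increase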
T1 sequence (P03372 whole entry, looked up, the tested form may be a part): as above
T1 sequence (Q92731 whole entry, looked up, the tested form may be a part): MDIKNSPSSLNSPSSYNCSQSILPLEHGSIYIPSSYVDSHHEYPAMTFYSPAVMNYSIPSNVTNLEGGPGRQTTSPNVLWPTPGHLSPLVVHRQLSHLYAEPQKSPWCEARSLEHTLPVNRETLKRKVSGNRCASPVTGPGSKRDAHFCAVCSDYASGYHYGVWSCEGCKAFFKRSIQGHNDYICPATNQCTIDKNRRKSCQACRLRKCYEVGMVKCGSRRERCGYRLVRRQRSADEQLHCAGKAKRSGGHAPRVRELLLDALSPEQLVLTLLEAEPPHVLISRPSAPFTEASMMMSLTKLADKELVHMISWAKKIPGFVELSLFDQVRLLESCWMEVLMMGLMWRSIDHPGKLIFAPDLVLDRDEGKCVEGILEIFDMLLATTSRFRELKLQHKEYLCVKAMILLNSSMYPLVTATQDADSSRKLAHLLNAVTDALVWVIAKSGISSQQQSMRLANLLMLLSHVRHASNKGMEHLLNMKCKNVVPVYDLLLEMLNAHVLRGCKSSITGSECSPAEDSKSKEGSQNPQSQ
In short: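 HEK293T cells stably expressing a PCA pair of ERα LBD (aa 310-547) and ERβ LBD (aa 263-489) were dosed for 24 h. Fluorescence intensity increase versus DMSO vehicle was fitted as gain-of-signal.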

[4] = target: Estrogen receptor beta (Homo sapiens) (UniProt Q92731); assay: OT_ER_ERbERb_0480: Odyssey Thera (OT) 8-hour HEK293T Protein-Complementation Assay for Estrogen Receptor-beta/-beta Homodimer (AID 2283357);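 further: active means signal gain over DMSO baseline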
Sequence of Estrogen receptor beta (Homo sapiens) (Q92731 whole entry, looked up, the tested form may be a part): as above
In short: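 Cells (HEK293T, stable ER-beta LBD PCA pair) are treated 8 hours, fixed and Draq5-stained; signal is fluorescence intensity increase relative to vehicle, fitted in the gain direction.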

[5] = target: Bile acid receptor (Homo sapiens) (UniProt Q96RI1); assay: NVS_NR_hFXR_Antagonist: NovaScreen (NVS) Nuclear Receptor Binding Assay for human Farnesoid X Receptor Antagonism (FXR) (AID 2283350)
In short: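 Cell-free TR-FRET ligand-binding read-out on human FXR (NR1H4) in antagonist mode, measured 1 h after dosing. Primary screen in duplicate at 25 uM, actives retested in concentration series; signal loss scored versus DMSO.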

[6] = target: T1, Estrogen receptor (Homo sapiens) + Estrogen receptor beta (Homo sapiens); assay: OT_ER_ERaERb_0480: Odyssey Thera (OT) 8-hour HEK293T Protein-Complementation Assay for Estrogen Receptor-alpha/-beta Heterodimer (AID 2283352)
In short: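 HEK293T cells expressing ER-alpha/ER-beta LBD fusions to complementary reporter fragments were dosed with compound for 8 hours. Heterodimer formation was read as increased nuclear (agonist) or nuclear plus cytoplasmic (antagonist) mean fluorescence intensity versus DMSO vehicle.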

[7] = target: human Peroxisome Proliferator-activated Receptor alpha (PPARa), PPARA (gene 5465) (UniProt Q07869); assay: NVS_NR_hPPARa: NovaScreen (NVS) Nuclear Receptor Binding Assay for human Peroxisome Proliferator-activated Receptor alpha (PPARa) (AID 2283359);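 further: activity means loss of TR-FRET signal versus DMSO baseline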
Sequence of human Peroxisome Proliferator-activated Receptor alpha (PPARa), PPARA (gene 5465) (Q07869 whole entry, looked up): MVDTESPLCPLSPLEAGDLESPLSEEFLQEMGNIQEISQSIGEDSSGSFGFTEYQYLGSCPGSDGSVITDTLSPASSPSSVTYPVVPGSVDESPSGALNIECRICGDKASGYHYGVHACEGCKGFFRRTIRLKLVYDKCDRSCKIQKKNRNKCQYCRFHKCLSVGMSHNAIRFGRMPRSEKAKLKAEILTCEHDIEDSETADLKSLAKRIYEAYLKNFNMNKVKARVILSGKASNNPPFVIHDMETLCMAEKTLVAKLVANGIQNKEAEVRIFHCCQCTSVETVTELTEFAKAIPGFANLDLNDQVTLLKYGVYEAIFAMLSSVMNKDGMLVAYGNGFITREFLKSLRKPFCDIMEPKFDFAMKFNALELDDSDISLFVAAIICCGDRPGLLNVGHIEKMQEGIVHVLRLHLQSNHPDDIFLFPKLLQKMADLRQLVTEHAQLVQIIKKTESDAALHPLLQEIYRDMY
In short: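 Chemicals were first screened in duplicate at 25 uM, and active ones were retested across concentration series. Binding was monitored by TR-FRET one hour after dosing, with decreased signal against DMSO counted as activity.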

[8] = target: guinea pig Sigma Receptor, Non-selective Binding, SIGMAR1 (gene 100135589) (UniProt Q60492); assay: NVS_OR_gSIGMA_NonSelective: NovaScreen (NVS) Nuclear Receptor Binding Assay for guinea pig Sigma Receptor, Non-selective Binding (AID 2283367)
Sequence of guinea pig Sigma Receptor, Non-selective Binding, SIGMAR1 (gene 100135589) (Q60492 whole entry, looked up): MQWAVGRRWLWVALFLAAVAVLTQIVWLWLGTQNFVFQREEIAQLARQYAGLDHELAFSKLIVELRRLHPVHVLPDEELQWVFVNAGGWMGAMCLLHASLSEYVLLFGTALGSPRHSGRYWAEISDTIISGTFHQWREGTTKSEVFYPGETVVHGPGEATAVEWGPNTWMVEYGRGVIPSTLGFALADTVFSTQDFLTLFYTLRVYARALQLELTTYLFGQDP
In short: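 gp brain membr., radioligand displacement, 1 h, filtration + scint. counting; DMSO = baseline; 25 uM x2 primary, conc.-response confirm.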

[9] = target: Estrogen receptor (Homo sapiens) (UniProt P03372); assay: NVS_NR_hER: NovaScreen (NVS) Nuclear Receptor Binding Assay for human Estrogen Receptor (ER) (AID 2283348)
In short: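 Scintillation signal from bound radioligand was measured 18 hours after chemical addition to cell-free MCF7 protein extracts, with DMSO as baseline. Activity was scored as signal loss; compounds ran first at 25 uM in duplicate.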

[10] = target: Glucocorticoid receptor (Homo sapiens) (UniProt P04150); assay: NVS_NR_hGR: NovaScreen (NVS) Nuclear Receptor Binding Assay for human Glucocorticoid Receptor (GR) (AID 2283363);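 on AC50: activity is loss of specific radioligand binding signal relative to DMSO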
In short: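 Competitive displacement of a labelled ligand was measured on cell-free receptor preparations after 16 h exposure. Initial testing used 25 uM in duplicate with plate controls; confirmed actives went into concentration series.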

[11] = target: Nuclear receptor subfamily 1 group I member 2 (Homo sapiens) (UniProt O75469); assay: NVS_NR_hPXR: NovaScreen (NVS) Nuclear Receptor Binding Assay for human Pregnane X Receptor (PXR) (AID 2283365);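 further: a drop in FRET signal versus DMSO baseline means the compound binds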
Sequence of Nuclear receptor subfamily 1 group I member 2 (Homo sapiens) (O75469 whole entry, looked up): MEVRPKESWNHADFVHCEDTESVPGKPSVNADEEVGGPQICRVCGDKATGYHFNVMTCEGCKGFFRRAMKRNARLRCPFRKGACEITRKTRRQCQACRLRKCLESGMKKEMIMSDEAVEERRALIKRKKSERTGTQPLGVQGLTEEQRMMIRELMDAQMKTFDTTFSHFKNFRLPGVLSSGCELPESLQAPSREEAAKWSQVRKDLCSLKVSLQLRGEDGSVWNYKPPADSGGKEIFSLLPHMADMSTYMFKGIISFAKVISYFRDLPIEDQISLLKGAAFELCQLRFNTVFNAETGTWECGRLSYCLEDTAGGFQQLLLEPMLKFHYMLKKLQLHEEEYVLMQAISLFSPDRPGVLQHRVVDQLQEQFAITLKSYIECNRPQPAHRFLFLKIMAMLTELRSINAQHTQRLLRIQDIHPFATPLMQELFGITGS
In short: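 Cell-free binding assay with extracted human PXR protein, read by TR-FRET 2 h after dosing; loss of signal relative to DMSO baseline indicates binding. Primary screen at 25 uM in duplicate, actives retested in concentration series.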

PGR (gene 5241) = PGR (gene 5241) (UniProt P06401); assay: NVS_NR_hPR: NovaScreen (NVS) Nuclear Receptor Binding Assay for human Progestron Receptor (PR) (AID 2283360);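 further: active means loss of bound radioligand signal versus DMSO baseline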
Sequence of PGR (gene 5241) (P06401 whole entry, looked up): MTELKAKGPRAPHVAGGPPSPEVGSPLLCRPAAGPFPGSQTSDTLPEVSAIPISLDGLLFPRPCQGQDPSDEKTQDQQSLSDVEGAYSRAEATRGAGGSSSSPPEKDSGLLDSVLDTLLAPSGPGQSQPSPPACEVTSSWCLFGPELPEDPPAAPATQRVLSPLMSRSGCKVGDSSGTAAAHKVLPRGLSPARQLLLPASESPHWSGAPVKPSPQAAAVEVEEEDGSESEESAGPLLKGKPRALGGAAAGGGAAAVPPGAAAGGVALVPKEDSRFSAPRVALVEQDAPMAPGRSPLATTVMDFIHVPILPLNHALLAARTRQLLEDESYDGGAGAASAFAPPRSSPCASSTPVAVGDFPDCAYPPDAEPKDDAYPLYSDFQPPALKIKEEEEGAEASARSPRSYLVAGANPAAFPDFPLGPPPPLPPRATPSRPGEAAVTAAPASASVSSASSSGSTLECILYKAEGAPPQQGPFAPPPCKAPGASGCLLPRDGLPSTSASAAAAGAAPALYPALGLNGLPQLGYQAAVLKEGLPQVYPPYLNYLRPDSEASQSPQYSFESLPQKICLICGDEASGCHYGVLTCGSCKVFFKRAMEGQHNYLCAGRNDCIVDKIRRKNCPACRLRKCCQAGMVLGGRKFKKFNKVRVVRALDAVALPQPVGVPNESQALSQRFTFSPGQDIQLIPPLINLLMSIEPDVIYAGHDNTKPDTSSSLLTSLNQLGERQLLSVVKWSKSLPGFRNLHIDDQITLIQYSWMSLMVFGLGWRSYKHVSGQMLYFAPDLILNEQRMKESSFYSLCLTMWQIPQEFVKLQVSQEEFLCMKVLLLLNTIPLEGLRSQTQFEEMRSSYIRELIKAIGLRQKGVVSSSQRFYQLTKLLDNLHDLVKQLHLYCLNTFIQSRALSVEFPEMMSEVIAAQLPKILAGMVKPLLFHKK
In short: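 Competitive displacement of a labelled radioligand from T47D-derived receptor protein is measured in a cell-free format. Initial testing uses 25 uM in duplicate, with positive and negative controls on every plate.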

[12] = target: Androgen Receptor/SRC-1 Co-activator, AR (gene 367) (UniProt P10275); assay: OT_AR_ARSRC1_0960: Odyssey Thera (OT) 16-hour HEK293T Protein-Complementation Assay for Androgen Receptor/SRC-1 Co-activator (AID 2283353);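 further: actives raise the signal above DMSO so potency reflects increased AR and SRC-1 complex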
Sequence of Androgen Receptor/SRC-1 Co-activator, AR (gene 367) (P10275 whole entry, looked up, the tested form may be a part): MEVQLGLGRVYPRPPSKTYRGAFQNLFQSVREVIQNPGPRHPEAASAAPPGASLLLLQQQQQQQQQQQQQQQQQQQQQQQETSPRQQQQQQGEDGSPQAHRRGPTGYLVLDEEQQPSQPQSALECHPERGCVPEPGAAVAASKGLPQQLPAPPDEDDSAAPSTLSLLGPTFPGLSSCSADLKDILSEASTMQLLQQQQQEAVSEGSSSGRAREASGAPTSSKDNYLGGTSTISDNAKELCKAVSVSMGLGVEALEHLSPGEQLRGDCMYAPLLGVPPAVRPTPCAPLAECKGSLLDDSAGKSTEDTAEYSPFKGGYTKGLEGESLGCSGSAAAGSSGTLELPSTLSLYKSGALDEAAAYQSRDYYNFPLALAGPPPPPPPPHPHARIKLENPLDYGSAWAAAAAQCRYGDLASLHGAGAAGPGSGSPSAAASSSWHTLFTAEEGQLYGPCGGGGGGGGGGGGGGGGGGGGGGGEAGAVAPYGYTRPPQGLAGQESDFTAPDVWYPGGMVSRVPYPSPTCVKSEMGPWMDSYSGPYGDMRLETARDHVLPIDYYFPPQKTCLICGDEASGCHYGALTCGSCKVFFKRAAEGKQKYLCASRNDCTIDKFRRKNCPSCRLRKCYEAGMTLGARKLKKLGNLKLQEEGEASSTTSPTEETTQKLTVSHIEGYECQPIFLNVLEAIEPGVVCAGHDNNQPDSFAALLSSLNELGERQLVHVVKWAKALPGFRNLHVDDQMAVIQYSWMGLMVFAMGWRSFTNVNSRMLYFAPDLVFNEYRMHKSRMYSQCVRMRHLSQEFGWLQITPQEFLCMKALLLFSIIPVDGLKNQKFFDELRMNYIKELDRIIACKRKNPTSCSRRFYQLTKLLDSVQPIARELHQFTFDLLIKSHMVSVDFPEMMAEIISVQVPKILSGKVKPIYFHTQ
In short: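 Split-Venus PCA, AR/SRC-1 fusions, stable HEK293T; 16 h compound exposure; imaged at 488 and 635 nm; N/C ratio (488 nm channel), min 400 cells/image; positive-direction fit, DMSO baseline.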

[13] = target: Androgen Receptor/SRC-1 Co-activator, AR (gene 367) (UniProt P10275); assay: OT_AR_ARSRC1_0480: Odyssey Thera (OT) 8-hour HEK293T Protein-Complementation Assay for Androgen Receptor/SRC-1 Co-activator (AID 2283354);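 further: hits raise the complementation signal above DMSO so AC50 marks enhancers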
In short: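 Measures AR/SRC-1 binding by Venus YFP fragment complementation in HEK293T stable lines at 8 h post-dose. Imaging quantifies the 488nm nucleus/cytoplasm ratio in ≥400 cells; DMSO defines baseline.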

[14] = target: Retinoic acid receptor alpha (Homo sapiens) (UniProt P10276); assay: NVS_NR_hRARa_Agonist: NovaScreen (NVS) Nuclear Receptor Binding Assay for human Retinoic Acid Alpha Receptor Agonism (RAR) (AID 2283361)
Sequence of Retinoic acid receptor alpha (Homo sapiens) (P10276 whole entry, looked up): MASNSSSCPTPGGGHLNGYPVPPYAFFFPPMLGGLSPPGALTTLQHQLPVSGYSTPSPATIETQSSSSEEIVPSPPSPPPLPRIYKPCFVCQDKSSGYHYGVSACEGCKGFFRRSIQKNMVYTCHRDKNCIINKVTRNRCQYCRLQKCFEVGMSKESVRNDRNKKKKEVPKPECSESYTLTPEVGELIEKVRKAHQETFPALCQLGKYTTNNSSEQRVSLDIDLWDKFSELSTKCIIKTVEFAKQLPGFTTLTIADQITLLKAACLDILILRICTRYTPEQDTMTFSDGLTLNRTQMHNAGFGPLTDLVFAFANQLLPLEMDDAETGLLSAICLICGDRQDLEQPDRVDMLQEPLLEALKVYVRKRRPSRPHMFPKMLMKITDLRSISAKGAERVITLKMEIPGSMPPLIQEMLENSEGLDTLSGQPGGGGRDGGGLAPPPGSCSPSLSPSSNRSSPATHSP
In short: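 Readout is time-resolved fluorescence resonance energy transfer after a 2 h exposure of cell-free extracted receptor protein. Initial testing used 25 uM in duplicate, with concentration-response follow-up for active chemicals.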

[15] = target: rat Mineralocorticoid Receptor (MR), Nr3c2 (gene 25672) (UniProt P22199); assay: NVS_NR_rMR: NovaScreen (NVS) Nuclear Receptor Binding Assay for rat Mineralocorticoid Receptor (MR) (AID 2283355)
In short: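 Adrenalectomized rat brain supernatant was dosed with test chemical, then radioligand binding was measured by scintillation counting at 24 h. Initial testing ran in duplicate at 25 uM, followed by concentration series for actives.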

Measured: AC50

CC(Cc1ccc(OCC(=O)O)cc1)NCC(O)c1csc(C(F)(F)F)n1 (stereo unspecified)
inactive: [1] | [2] | [3] | [4]

CCCCc1ccccc1
inactive: [1] | [5] | [6] | [3] | [4]

O=C(O)C(Cl)Cl
inactive: [1] | [2] | [7] | [8]

C=CC(=O)OCC(CC)(COC(=O)C=C)COC(=O)C=C
active: [9] 13.7 µM | [10] 14 µM
inactive: [9]

O=NN1CCCC1
active: [1] 12.1 µM
inactive: [6] | [3] | [4] | [11]

OCC1CO1 (stereo unspecified)
inactive: [1] | [11]

CC(Cl)CN(C)C (stereo unspecified)
inactive: PGR (gene 5241)

FC(F)(F)c1ccc(Cl)cc1
inactive: [2] | [3] | [4]

CC(C)(C)N(NC(=O)c1ccc(Cl)cc1)C(=O)c1ccccc1
inactive: [1] | [12] | [13] | [3] | [4] | [11]

Cc1cccc(N)c1
inactive: [1] | [2] | [14]

CCCCC(CC)COC(=O)c1c(Br)c(Br)c(Br)c(Br)c1C(=O)OCC(CC)CCCC (stereo unspecified)
inactive: [1] | [6] | [3] | [4]
active: [10] 6.58 µM and 6.59 µM

Cc1ccc([N+](=O)[O-])cc1C
inactive: [1] | [6] | [3] | [4]

CSC(C)(C)C=NO
active: [15] 4.44 µM
inactive: [1] | PGR (gene 5241) | [10]

O=C(CBr)OCc1ccccc1
inactive: [1] | [6] | [3] | [4] | [7]

c1cc2c3c(cccc3c1)CC2
inactive: [1] | [6] | [12] | [3] | [4]

Cc1ccc(N)cc1N
inactive: [1] | [6] | [3] | [4]

c1ccc2c(c1)sc1ccccc12
inactive: [1] | [2] | [10]
active: [10] 0.179 µM

O=C(O)CF
inactive: [1] | [6] | [3] | [4]

Nc1ccc2ccccc2c1
inactive: [1] | [6] | [3] | [4]

O=c1ssc(Cl)c1Cl
inactive: [1] | [4]

CC(C)(C)c1ccccc1OP(=O)(Oc1ccccc1)Oc1ccccc1
inactive: PGR (gene 5241)

CCNc1nc(Cl)nc(NC(C)(C)C)n1
inactive: [1] | [6] | [12] | [13] | [3] | [4]

CCCCOCCOP(=O)(OCCOCCCC)OCCOCCCC
inactive: [1] | [3] | [4] | [14]
active: [11] 5.67 µM

CCC1(c2ccccc2)C(=O)N=C(O)NC1=O (stereo unspecified)
inactive: [1] | [6] | [4]

CCOP(=S)(NC(C)C)Oc1ccccc1C(=O)OC(C)C (stereo unspecified)
inactive: [15] | [10]

c1nc[nH]n1
inactive: [1] | [6] | [3] | [4]

CCOc1ccc(C(C)(C)COCc2cccc(Oc3ccccc3)c2)cc1
inactive: [1] | [6] | [3] | [4]

CCOP(=S)(OCC)SCSCC
inactive: [1] | [6] | [3] | [4] | [7]

CCOP(=S)(Oc1ccc([N+](=O)[O-])cc1)c1ccccc1 (stereo unspecified)
active: [6] 19.2 µM | [3] 14.1 µM | [4] 26.4 µM
inactive: [1] | PGR (gene 5241)

c1ccc2c(c1)Nc1ccccc1S2
inactive: [1] | [6] | [3] | [4] | [14] | [8]

COC(N)=O
inactive: [1] | [6] | [3] | [4]

CCOC(=O)c1ccccc1N
inactive: [1] | [6] | [3] | [4]

CCOS(=O)(=O)OCC
inactive: [1] | [6] | [3]

Cc1ccc(O)cc1C
inactive: [1] | [6] | [3] | [4]

O=C(O)C1C(C(=O)O)C2(Cl)C(Cl)=C(Cl)C1(Cl)C2(Cl)Cl (stereo unspecified)
inactive: [1] | [6] | [3] | [4]

CCN(CC)c1ccccc1
inactive: [1] | [6] | [12] | [13] | [3] | [4] | [8]

CCCCC(CC)COP(=O)(Oc1ccccc1)Oc1ccccc1 (stereo unspecified)
active: [6] 12.2 µM | [3] 50 µM
inactive: [1] | [12] | [13] | [4]

Nc1cc2c3c(c1)C(c1ccccc1)=N[C@@H](NC(=O)c1cccnc1)C(=O)N3CC2
inactive: [1] | [3] | [4] | PGR (gene 5241)

CN(C)C(=O)Cl
inactive: [1] | [7]
